Consider ten compounds from PubChem BioAssay.

The source made the active and inactive calls.

Experiment [1] relates to Plasmodium falciparum Sir2 (PF13_0152, Sir2A). Description: pfSir2 binders on small-molecule microarrays, primary screen, biochemical, small-molecule microarray, 635 nm fluorescence (AID 1098).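 Note: score merges spot fluorescence intensity with its signal-to-noise ratio.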 Particulars: small-molecule microarray binding, fluorescence 635 nm; higher = more signal.
Experiment [2] can be described thus: small-molecule microarray binders of probe aDKK1, primary screen, biochemical, biotinylated probe, 635/667 nm fluorescence (AID 1099).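 Note: score merges 667nm spot fluorescence with signal to noise across triplicate slides; reference of the scale not given here.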 To be noted: higher = more signal.
Experiment [3] in a line: small-molecule microarray binders of probe aCHRDL2, primary screen, biochemical, biotinylated probe, 635/667 nm fluorescence (AID 1100). Particulars: higher = more signal.
Experiment [4] can be described thus: splicing luciferase reporter signal modulators, primary screen, spliceosome inhibition project, cell-based, HEK293, splice +/- reporter (AID 1101).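 Note: HEK293 cells carrying a splicing-competent luciferase reporter gene; test concentration not given here.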 Particulars: luminescence, 24 h, higher = more signal, called active from +8 up or from −8 down. For orientation: In a reporter assay the amount or activity of a reporter protein is the signal.
Experiment [5] deals with Fibroblast growth factor 10 (Homo sapiens) (UniProt O15520). Description: FGF10 binders on small-molecule microarrays, primary screen, biochemical, small-molecule microarray, 635 nm fluorescence (AID 1102). To be noted: FGF10 binding, fluorescence 635 nm, higher = more signal.
Fibroblast growth factor 10 (Homo sapiens), sequence (O15520 whole entry, looked up): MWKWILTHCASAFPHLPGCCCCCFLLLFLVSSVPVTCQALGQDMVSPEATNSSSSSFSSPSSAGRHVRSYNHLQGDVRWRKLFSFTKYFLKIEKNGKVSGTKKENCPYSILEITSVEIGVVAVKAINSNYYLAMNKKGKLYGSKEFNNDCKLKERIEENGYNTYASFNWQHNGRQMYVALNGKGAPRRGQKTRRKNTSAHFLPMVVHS
The subject of experiment [6] is glycogen synthase kinase-3 (GSK3A per assay name; protocol says GSK3B). Description: GSK3 binders on small-molecule microarrays, primary screen, biochemical, small-molecule microarray, 635 nm fluorescence, GSK3A (AID 1103). Note: the record names both GSK3A and GSK3B. Particulars: small-molecule microarray binding, fluorescence 635 nm; higher = more signal.
The target of experiment [7] is Epidermal growth factor receptor (Homo sapiens) (UniProt P00533). Description: EGFR binders on small-molecule microarrays, primary screen, biochemical, small-molecule microarray, 635 nm fluorescence (AID 1104).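 Note: score merges 667 nm emission intensity with spot signal to noise over triplicate slides.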 Particulars: EGFR binding, higher = more signal.
Epidermal growth factor receptor (Homo sapiens), sequence (P00533 whole entry, looked up): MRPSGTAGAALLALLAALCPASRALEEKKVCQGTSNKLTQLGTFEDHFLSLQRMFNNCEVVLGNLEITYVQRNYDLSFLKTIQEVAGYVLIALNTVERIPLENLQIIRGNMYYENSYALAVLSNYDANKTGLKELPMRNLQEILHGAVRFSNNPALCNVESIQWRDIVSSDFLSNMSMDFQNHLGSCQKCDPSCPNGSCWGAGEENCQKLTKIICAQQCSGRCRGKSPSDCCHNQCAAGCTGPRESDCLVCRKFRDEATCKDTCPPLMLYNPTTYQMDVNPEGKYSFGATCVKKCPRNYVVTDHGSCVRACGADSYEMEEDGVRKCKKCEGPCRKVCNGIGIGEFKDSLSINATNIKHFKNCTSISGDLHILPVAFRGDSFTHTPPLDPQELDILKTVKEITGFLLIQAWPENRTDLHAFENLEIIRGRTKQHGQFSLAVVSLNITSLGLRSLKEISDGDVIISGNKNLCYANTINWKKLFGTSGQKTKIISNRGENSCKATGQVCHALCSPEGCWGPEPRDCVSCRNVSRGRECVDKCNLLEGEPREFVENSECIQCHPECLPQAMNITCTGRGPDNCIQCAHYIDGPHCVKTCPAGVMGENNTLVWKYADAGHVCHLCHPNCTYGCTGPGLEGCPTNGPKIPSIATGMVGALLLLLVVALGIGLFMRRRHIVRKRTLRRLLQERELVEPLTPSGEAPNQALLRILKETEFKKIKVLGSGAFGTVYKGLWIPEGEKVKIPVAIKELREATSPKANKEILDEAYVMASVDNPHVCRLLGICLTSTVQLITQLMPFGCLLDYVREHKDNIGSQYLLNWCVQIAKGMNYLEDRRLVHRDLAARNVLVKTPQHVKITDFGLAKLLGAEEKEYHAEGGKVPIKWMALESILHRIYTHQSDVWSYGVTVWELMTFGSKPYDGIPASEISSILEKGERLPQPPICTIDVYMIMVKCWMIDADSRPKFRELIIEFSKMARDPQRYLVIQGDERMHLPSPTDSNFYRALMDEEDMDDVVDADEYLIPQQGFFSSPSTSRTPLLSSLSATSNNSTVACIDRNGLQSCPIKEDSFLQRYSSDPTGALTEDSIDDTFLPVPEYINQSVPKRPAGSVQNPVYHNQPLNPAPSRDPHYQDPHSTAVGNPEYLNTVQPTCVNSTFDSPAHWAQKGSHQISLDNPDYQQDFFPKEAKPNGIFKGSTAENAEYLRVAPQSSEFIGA
The target of experiment [8] is Follistatin-related protein 3 (Homo sapiens) (UniProt O95633). Briefly: FSTL3 binders on small-molecule microarrays, primary screen, biochemical, small-molecule microarray, 635 nm fluorescence (AID 1105).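 Note: score merges emission near 667 nm and signal to noise per printed spot across three slides.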 Particulars: FSTL3 binding, higher = more signal.
Follistatin-related protein 3 (Homo sapiens), sequence (O95633 whole entry, looked up): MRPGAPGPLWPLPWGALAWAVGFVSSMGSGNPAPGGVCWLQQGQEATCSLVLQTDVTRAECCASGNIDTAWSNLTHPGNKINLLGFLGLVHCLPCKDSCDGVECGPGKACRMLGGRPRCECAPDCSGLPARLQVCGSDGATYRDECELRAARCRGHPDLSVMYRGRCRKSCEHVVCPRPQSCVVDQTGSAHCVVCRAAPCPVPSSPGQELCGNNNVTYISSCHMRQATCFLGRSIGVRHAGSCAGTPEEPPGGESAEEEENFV
Experiment [9] has as its target Dickkopf-related protein 1 (Homo sapiens) (UniProt O94907). Briefly: DKK1 binders on small-molecule microarrays, primary screen, biochemical, small-molecule microarray, 635 nm fluorescence scan (AID 1106).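 Note: score merges emission near 667 nm with signal to noise over three replicate slides.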 To be noted: DKK1 binding, higher = more signal.
Experiment [10] has as its system Inhibin beta A chain (activin A). Briefly: INHBA (activin A) binders on microarrays, primary screen, biochemical, small-molecule microarray, 635 nm fluorescence scan (AID 1107).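 Note: mouse activin A protein probed at 4.33 µg/mL on printed slides; score merges bound-protein fluorescence near 667 nm with spot signal-to-noise.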 Particulars: small-molecule microarray binding, higher = more signal.

Dickkopf-related protein 1 (Homo sapiens), sequence (O94907 whole entry, looked up): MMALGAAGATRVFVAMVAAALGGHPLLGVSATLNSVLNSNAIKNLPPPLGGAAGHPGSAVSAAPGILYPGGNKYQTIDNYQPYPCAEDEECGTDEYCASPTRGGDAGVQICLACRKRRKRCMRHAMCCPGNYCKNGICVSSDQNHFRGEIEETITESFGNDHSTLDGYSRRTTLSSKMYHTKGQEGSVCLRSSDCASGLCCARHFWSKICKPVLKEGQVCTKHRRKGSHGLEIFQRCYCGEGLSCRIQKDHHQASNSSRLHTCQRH

On to `O=C(c1ccccc1)N1C(=O)[C@]2(Cc3ccccc31)N=C(c1ccc(OCCCO)cc1)O[C@@H]2c1ccccc1`, for which the composite z-score was 1.2 in [1]; -0.0088 in experiment [2]; 0.339 in experiment [3]; 1.42 in [5]; 1.31 in experiment [6]; 0.0998 in [7]. Besides, the values for the composite z-score in experiment [8], in experiment [9] and in [10] were 0.554, 0.405 and 0.0538, respectively. Moreover, the z-score in experiment [4] is -0.936 (inactive).

As for `COC(=O)[C@@]1(Cc2ccc(OC)cc2)[C@H]2c3cc(C(=O)N4CCCC4)n(CCO)c3C[C@H]2CN1C(=O)c1ccccc1`, the composite z-score in experiment [1] worked out at 0.333; in experiment [2], 0.798; in [3], 0.888; in experiment [5], 0.717; in [6], 0.483; in experiment [7], 0.0327. Also, the composite z-score in experiment [8] was 0.155; in [9] it was -0.418; in [10], 0.45. Besides, in experiment [4], the z-score is -1.14 (inactive).

`COc1ccc([Si](C)(C)[C@H]2[C@H](CC(=O)N3Cc4ccccc4C[C@H]3CO)O[C@@]3(C(=O)N(Cc4ccc(N5CCOC5=O)cc4)c4ccccc43)[C@@H]2C)cc1`: the composite z-score is 0.149 in [1]; -0.161 in [2]; -0.345 in experiment [3]; 0.878 in [5]; 0.676 in experiment [6]; 1.03 in experiment [7]. In addition, the composite z-score in experiment [8] was found to be 1.04; in experiment [9] it was 0.929; in experiment [10], 1.05. Further, in experiment [4], the z-score was -0.817 (inactive).

`C=CCNC(=O)[C@@H]1[C@H]2C(=O)O[C@H](c3ccccc3)[C@H](c3ccccc3)N2[C@H](c2ccccc2OCCO)[C@@]12C(=O)N(C(=O)OCCOC)c1ccc(C#CC3(O)CCCCCC3)cc12`: the composite z-score in experiment [1] is 1.17; in experiment [2], 0.0347; in experiment [3] it was 0.31; in experiment [5], 0.87; in experiment [6], 1.3; in experiment [7], 0.598. The composite z-score in experiment [8] stood at 1.36; in [9], 0.579; in experiment [10], 1.13. The z-score in experiment [4] is -0.692 (inactive).

Regarding `C=C[C@H]1C(C(=O)OCC)=CC[C@@H](c2ccccc2)N1S(=O)(=O)c1ccc(C)cc1`, the composite z-score in [1] was found to be 1.05; in experiment [2], 0.158; in experiment [3], 0.587; in [5], 0.922; in experiment [6], 1.3; in [7], 0.224. The composite z-score in [8] amounted to 1.11; in experiment [9], 0.0288; in experiment [10], 1.34. Moreover, the z-score in experiment [4] was -2.78 (inactive).

`CCCCC(=C=CC[C@H](O)c1ccc(OCCO)cc1)CCO`: the composite z-score in experiment [1] is 0.69; in [2], -0.194; in [3], 0.208; in experiment [5], 0.0655; in experiment [6], -0.686; in experiment [7], -0.709. For the same compound, the figures for the composite z-score in experiment [8], in experiment [9] and in [10] were -0.24, -0.704 and 0.817, respectively. Also, the z-score in experiment [4] is -0.0149 (inactive).

Turning to `C=CCNC(=O)[C@@H]1[C@H]2C(=O)O[C@H](c3ccccc3)[C@H](c3ccccc3)N2[C@H](c2ccccc2OCCO)[C@@]12C(=O)Nc1ccc(C#CCCO)cc12`, the composite z-score in [1] is 0.124; in [2], -0.332; in experiment [3] it was 0.178; in experiment [5] it was 0.95; in experiment [6], 0.773; in experiment [7], 0.954. Further, the composite z-score came out at 1.04 in [8], 1.49 in experiment [9] and 0.65 in [10]. For the same compound, the z-score in experiment [4] was -1.06 (inactive).

As for `Cc1ccc(S[C@]2(C(=O)NCC(F)(F)F)CC(=O)N(Cc3cc(C(F)(F)F)cc(C(F)(F)F)c3)[C@@H]2c2ccc(CO)cc2I)cc1`, the composite z-score was 1.4 in [1]; -0.647 in [2]; 1.02 in experiment [3]; -1.03 in experiment [5]; -0.466 in [6]; -0.552 in experiment [7]. The composite z-score in experiment [8] was 0.0535; in experiment [9], -1.26; in experiment [10], 0.948. Moreover, the z-score in experiment [4] was -0.719 (inactive).

Regarding `CC1CC/C=C\[C@H]2OC34C=CCN(c5ccc6ccccc6c5)C(=O)[C@H]3N(CCCO)C(=O)[C@@H]4C2C(=O)O1` (stereo not given in full), the composite z-score was 0.0565 in experiment [1]; -0.179 in experiment [2]; 1.07 in experiment [3]; -1.32 in [5]; -0.592 in [6]; -1.2 in experiment [7]. The figures for the composite z-score in experiment [8], in [9] and in [10] were -0.912, -2.16 and -0.223, respectively. In experiment [4], the z-score was 0.738 (inactive).

Consider `NC(=O)NCC#Cc1ccc2c(c1)[C@]1(C(=O)N2)[C@H](c2ccccc2OCCO)N2[C@H](c3ccccc3)[C@H](c3ccccc3)OC(=O)[C@H]2[C@@H]1C(=O)O`, for which the composite z-score is 1.27 in experiment [1]; -0.103 in experiment [2]; 0.435 in experiment [3]; -0.0931 in experiment [5]; -0.397 in experiment [6]; -0.218 in [7]. In addition, the composite z-score in experiment [8] was -0.085; in [9], -0.266; in [10] it was 0.894. For the same compound, the z-score in experiment [4] was -0.724 (inactive).
